# How the values were obtained:
# Assay in all cases: DAPPL (digital affinity profiling via proximity ligation, sequencing); 10 mM Tris-HCl pH 7.5, 50 mM NaCl, 1 mM DTT, 4% glycerol, room temperature, 30 min; GST-TFs on glutathione beads, 16-mer random dsDNA library, 0.1% formaldehyde crosslink after washing; high values mean tight binding
# FEV = biological target: T1, FEV (Homo sapiens, UniProt Q99581 1-238); conditions: protein: recombinant; tags: N-terminal GST; dsDNA, one strand shown
# T1 sequence: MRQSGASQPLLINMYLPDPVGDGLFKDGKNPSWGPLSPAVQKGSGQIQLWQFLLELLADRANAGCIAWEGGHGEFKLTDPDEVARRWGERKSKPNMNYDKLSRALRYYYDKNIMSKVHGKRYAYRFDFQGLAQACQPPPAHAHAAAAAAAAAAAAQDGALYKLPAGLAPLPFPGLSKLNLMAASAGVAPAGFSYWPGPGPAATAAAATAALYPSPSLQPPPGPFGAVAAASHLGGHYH
# In short: (§1)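 Binding signal is each hexamer's read frequency for a factor divided by its frequency in the tag-only sample. The factors were GST-fused human transcription factors from yeast, captured on glutathione beads, DNA-barcoded and pooled with that sample. Pools were incubated with 200 nmole of a random double-stranded 16-mer DNA library in Tris/NaCl/DTT/glycerol buffer at room temperature for 30 min, then washed, crosslinked with 0.1% formaldehyde, proximity-ligated with BsaI/T4 ligase (1 h, 37 °C), PCR-amplified and sequenced on an Illumina NextSeq500.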
# ETV5 = ETV5 (Homo sapiens, UniProt P41161 1-510); conditions: protein: recombinant; tags: N-terminal GST; dsDNA, one strand shown
# ETV5, sequence (P41161 whole entry): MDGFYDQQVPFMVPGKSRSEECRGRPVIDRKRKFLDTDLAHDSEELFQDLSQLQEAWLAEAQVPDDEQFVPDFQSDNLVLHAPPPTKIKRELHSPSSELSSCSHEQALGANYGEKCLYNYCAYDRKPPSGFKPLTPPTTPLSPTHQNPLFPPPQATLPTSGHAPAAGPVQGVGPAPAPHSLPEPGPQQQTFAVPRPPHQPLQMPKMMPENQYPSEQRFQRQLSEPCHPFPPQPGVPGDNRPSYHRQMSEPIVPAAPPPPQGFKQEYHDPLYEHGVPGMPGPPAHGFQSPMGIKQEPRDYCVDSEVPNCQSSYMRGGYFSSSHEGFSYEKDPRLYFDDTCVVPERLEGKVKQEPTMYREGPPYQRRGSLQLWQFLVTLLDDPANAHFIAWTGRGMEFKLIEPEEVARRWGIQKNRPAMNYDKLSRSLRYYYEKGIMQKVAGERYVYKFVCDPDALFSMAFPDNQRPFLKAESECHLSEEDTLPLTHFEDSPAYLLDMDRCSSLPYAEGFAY
# In short: as §1
# HSF1 = HSF1 (Homo sapiens, UniProt Q00613 1-529); conditions: protein: recombinant; tags: N-terminal GST; chain copies: 3; dsDNA, one strand shown
# HSF1, sequence (Q00613 whole entry): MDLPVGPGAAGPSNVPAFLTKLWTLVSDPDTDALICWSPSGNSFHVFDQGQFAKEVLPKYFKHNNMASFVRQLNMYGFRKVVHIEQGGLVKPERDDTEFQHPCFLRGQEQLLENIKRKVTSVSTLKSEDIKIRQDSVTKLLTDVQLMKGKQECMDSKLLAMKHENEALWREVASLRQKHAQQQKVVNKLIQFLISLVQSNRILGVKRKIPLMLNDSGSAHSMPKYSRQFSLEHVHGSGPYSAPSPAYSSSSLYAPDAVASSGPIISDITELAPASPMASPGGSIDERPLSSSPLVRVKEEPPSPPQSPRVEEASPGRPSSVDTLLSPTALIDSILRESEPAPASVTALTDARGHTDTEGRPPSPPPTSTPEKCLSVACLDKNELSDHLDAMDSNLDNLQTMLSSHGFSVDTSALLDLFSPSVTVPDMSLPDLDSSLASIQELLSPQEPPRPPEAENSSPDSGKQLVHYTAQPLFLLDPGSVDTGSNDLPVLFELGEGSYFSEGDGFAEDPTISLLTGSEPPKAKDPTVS
# In short: as §1
# SPIC = biological target: T2, SPIC (Homo sapiens, UniProt Q8N5J4 1-248); conditions: protein: recombinant; tags: N-terminal GST; dsDNA, one strand shown
# T2 sequence: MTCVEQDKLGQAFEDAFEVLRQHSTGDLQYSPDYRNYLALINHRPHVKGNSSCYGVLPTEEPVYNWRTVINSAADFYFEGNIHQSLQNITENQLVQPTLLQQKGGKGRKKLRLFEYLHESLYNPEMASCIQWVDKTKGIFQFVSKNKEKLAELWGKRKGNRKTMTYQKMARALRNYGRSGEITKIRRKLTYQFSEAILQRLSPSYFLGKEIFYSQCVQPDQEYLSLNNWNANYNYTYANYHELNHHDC
# In short: as §1
# ELF4 = ELF4 (Homo sapiens, UniProt Q99607 1-663); conditions: protein: recombinant; tags: N-terminal GST; dsDNA, one strand shown
# ELF4, sequence (Q99607 whole entry): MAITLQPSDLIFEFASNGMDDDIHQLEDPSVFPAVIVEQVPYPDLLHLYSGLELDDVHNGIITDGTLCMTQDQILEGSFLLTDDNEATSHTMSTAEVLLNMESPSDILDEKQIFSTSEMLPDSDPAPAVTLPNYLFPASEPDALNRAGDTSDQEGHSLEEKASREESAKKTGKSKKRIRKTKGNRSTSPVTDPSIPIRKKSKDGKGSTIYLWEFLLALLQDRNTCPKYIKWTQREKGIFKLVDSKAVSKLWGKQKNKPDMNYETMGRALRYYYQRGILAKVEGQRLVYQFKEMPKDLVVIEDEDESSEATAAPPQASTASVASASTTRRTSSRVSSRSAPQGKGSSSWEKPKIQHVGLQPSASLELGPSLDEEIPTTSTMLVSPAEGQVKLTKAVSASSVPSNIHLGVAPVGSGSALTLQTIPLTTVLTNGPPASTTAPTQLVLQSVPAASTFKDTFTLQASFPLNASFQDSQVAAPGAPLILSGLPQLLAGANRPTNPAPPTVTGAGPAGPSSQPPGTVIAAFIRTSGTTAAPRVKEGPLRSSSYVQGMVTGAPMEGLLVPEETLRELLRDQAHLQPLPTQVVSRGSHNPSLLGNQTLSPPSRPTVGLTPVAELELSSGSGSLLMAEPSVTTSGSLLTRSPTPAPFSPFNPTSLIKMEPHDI
# In short: as §1
# ELK4 = biological target: T3, ELK4 (Homo sapiens, UniProt P28324-2 1-405); conditions: protein: recombinant; tags: N-terminal GST; dsDNA, one strand shown
# T3 sequence: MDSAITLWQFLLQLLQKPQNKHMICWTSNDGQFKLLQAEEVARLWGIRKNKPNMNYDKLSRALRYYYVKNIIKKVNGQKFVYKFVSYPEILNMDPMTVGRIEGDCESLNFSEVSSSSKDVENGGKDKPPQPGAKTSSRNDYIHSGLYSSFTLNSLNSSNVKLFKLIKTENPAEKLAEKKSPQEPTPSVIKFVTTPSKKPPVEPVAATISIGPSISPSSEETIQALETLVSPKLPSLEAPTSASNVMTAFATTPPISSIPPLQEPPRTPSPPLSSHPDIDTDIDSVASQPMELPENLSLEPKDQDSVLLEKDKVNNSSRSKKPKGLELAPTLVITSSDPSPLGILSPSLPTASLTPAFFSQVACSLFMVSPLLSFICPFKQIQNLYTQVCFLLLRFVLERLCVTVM
# In short: as §1
# ETV2 = biological target: T4, ETV2 (Homo sapiens, UniProt O00321 1-342); conditions: protein: recombinant; tags: N-terminal GST; dsDNA, one strand shown
# T4 sequence: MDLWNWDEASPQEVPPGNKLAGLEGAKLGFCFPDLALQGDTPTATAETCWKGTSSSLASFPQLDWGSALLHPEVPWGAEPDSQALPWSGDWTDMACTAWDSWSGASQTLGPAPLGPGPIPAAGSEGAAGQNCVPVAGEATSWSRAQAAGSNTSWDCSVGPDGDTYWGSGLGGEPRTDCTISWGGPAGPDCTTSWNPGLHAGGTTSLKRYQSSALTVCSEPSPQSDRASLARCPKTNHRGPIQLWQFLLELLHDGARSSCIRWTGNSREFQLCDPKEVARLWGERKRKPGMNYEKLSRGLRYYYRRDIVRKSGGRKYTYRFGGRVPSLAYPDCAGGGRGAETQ
# In short: as §1
# ELF3 = biological target: T5, ELF3 (Homo sapiens, UniProt P78545 1-371); conditions: protein: recombinant; tags: N-terminal GST; dsDNA, one strand shown
# T5 sequence: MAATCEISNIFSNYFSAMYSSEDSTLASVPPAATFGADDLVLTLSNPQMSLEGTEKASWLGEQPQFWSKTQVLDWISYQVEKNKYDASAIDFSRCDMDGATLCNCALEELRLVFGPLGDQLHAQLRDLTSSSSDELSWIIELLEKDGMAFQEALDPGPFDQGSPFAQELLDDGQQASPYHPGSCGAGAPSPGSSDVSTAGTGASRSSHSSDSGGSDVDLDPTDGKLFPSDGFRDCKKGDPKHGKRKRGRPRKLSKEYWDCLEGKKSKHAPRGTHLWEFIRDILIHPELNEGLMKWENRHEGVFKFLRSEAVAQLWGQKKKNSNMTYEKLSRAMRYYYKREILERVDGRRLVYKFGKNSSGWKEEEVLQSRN
# In short: as §1
# CRX = CRX (Homo sapiens, UniProt O43186 1-299); conditions: protein: recombinant; tags: N-terminal GST; dsDNA, one strand shown
# CRX, sequence (O43186 whole entry): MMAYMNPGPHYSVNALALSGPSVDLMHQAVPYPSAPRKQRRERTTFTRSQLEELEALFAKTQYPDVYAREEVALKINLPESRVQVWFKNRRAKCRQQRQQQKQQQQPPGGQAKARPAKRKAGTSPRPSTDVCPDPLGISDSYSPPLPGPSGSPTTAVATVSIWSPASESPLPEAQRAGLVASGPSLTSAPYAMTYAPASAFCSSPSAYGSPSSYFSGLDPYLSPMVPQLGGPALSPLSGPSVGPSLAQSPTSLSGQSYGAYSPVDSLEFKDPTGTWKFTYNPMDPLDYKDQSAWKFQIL
# In short: as §1
# ETV1 = ETV1 (Homo sapiens, UniProt P50549 1-477); conditions: protein: recombinant; tags: N-terminal GST; dsDNA, one strand shown
# ETV1, sequence (P50549 whole entry): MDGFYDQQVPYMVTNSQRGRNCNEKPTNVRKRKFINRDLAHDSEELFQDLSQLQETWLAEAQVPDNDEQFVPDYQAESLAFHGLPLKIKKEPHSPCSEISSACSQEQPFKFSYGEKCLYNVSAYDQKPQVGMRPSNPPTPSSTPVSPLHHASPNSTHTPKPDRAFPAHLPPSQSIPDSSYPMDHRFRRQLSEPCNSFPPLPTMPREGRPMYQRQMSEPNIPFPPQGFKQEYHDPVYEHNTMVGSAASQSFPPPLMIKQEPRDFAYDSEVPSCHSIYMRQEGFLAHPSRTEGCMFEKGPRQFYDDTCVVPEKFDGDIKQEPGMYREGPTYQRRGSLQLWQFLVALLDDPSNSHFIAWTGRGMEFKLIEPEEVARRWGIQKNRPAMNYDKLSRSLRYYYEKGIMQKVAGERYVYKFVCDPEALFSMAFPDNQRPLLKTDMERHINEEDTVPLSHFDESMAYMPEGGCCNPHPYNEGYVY
# In short: as §1
# ERF = biological target: T6, ERF (Homo sapiens, UniProt P50548 1-548); conditions: protein: recombinant; tags: N-terminal GST; dsDNA, one strand shown
# T6 sequence: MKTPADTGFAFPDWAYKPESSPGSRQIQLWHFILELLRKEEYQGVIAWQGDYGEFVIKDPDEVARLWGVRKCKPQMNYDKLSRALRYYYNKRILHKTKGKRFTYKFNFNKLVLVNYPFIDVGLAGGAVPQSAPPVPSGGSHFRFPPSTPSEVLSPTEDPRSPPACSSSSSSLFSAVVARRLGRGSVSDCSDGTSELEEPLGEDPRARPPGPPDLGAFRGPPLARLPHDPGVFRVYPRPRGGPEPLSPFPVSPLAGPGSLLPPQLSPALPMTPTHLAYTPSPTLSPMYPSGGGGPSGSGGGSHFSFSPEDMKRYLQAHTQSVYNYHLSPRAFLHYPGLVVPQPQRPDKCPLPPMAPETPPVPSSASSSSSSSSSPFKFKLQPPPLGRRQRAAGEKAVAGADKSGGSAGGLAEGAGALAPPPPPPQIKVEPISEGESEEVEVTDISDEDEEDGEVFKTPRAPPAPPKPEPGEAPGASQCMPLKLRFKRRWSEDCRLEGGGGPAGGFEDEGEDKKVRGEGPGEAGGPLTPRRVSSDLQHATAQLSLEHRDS
# In short: as §1
# ETV3L = biological target: T7, ETV3L (Homo sapiens, UniProt Q6ZN32 1-361); conditions: protein: recombinant; tags: N-terminal GST; dsDNA, one strand shown
# T7 sequence: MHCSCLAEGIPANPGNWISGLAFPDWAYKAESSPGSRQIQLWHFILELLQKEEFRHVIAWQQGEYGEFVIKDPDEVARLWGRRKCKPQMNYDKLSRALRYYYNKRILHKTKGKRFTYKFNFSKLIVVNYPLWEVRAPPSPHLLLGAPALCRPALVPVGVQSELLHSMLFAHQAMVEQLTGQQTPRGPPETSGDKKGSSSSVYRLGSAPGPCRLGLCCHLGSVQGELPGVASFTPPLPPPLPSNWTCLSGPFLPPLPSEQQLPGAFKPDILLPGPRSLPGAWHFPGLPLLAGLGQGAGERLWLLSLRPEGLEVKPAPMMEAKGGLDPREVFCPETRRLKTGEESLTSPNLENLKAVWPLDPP
# In short: as §1
# ETS2 = biological target: T8, ETS2 (Homo sapiens, UniProt P15036 1-469); conditions: protein: recombinant; tags: N-terminal GST; dsDNA, one strand shown
# T8 sequence: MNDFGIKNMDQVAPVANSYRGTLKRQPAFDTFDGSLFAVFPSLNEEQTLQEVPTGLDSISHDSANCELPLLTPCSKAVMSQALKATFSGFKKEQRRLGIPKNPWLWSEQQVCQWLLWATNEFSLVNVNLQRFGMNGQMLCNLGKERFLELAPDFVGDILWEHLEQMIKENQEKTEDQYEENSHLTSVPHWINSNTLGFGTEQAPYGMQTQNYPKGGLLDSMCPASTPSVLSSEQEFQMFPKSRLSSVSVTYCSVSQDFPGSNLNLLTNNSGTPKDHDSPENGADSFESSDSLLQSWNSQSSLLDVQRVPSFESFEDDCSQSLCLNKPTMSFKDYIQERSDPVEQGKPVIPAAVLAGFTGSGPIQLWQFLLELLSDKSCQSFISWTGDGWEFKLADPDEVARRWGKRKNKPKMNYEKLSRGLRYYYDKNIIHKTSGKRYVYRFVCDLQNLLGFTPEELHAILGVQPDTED
# In short: as §1
# SPDEF = biological target: T9, SPDEF (Homo sapiens, UniProt O95238 1-335); conditions: protein: recombinant; tags: N-terminal GST; dsDNA, one strand shown
# T9 sequence: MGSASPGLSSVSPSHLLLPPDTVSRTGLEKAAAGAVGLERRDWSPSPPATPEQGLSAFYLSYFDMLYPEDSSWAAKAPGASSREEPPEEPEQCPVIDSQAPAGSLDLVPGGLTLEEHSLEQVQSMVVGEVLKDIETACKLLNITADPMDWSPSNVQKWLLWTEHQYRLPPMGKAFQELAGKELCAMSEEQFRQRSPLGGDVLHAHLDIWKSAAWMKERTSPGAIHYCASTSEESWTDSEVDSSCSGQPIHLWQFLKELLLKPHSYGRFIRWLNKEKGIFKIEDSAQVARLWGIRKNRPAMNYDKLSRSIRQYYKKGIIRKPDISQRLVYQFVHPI
# In short: as §1
# ETV7 = biological target: T10, ETV7 (Homo sapiens, UniProt Q9Y603 1-341); conditions: protein: recombinant; tags: N-terminal GST; dsDNA, one strand shown
# T10 sequence: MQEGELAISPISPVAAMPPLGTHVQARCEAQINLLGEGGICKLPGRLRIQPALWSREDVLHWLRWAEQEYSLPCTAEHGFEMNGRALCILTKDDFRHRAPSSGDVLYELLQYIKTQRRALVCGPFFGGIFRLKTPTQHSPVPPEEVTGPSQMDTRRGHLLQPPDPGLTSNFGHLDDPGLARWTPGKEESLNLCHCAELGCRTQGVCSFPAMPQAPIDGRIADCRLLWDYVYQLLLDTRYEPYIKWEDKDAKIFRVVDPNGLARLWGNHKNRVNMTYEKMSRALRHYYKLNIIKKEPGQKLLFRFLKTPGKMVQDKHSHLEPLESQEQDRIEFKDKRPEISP
# In short: as §1
# ELF5 = biological target: T11, ELF5 (Homo sapiens, UniProt Q9UKW6-2 1-255); conditions: protein: recombinant; tags: N-terminal GST; dsDNA, one strand shown
# T11 sequence: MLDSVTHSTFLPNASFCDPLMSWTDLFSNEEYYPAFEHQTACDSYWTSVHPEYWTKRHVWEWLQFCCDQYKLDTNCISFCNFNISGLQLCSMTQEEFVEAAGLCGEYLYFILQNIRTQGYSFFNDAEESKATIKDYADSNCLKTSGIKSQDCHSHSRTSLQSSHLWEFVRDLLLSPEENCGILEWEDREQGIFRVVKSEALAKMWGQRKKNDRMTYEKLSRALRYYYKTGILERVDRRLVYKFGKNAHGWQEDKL
# In short: as §1
# ETV3 = biological target: T12, ETV3 (Homo sapiens, UniProt P41162-2 1-143); conditions: protein: recombinant; tags: N-terminal GST; dsDNA, one strand shown
# T12 sequence: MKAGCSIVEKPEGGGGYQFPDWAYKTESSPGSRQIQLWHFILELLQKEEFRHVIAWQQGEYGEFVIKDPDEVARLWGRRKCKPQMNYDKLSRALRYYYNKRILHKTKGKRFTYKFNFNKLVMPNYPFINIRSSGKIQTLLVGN
# In short: as §1
# ETV6 = ETV6 (Homo sapiens, UniProt P41212 1-452); conditions: protein: recombinant; tags: N-terminal GST; dsDNA, one strand shown
# ETV6, sequence (P41212 whole entry): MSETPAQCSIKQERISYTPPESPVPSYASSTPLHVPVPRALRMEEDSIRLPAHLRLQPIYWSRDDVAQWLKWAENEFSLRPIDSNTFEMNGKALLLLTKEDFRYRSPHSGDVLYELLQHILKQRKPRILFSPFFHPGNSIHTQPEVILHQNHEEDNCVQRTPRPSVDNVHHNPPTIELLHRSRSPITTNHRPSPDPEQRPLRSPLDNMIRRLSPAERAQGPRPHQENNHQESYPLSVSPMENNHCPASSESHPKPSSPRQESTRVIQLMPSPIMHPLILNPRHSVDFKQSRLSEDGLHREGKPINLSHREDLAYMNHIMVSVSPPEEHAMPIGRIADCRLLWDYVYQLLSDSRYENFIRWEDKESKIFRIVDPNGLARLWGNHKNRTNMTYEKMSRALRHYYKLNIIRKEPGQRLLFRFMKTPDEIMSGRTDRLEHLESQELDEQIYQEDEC
# In short: as §1
sequence,measurement,setting,value
TCCGAC,binding signal,FEV,"1.68 fold enrichment (6-mer frequency, TF over GST control)"
same,binding signal,ETV5,"1.44 fold enrichment (6-mer frequency, TF over GST control)"
same,binding signal,HSF1,"1.23 fold enrichment (6-mer frequency, TF over GST control)"
same,binding signal,SPIC,"1.59 fold enrichment (6-mer frequency, TF over GST control)"
same,binding signal,ELF4,"1.44 fold enrichment (6-mer frequency, TF over GST control)"
same,binding signal,ELK4,"1.43 fold enrichment (6-mer frequency, TF over GST control)"
same,binding signal,ETV2,"1.35 fold enrichment (6-mer frequency, TF over GST control)"
same,binding signal,ELF3,"1.47 fold enrichment (6-mer frequency, TF over GST control)"
same,binding signal,CRX,"1.25 fold enrichment (6-mer frequency, TF over GST control)"
same,binding signal,ETV1,"1.55 fold enrichment (6-mer frequency, TF over GST control)"
same,binding signal,ERF,"1.57 fold enrichment (6-mer frequency, TF over GST control)"
same,binding signal,ETV3L,"1.47 fold enrichment (6-mer frequency, TF over GST control)"
same,binding signal,ETS2,"1.48 fold enrichment (6-mer frequency, TF over GST control)"
same,binding signal,SPDEF,"1.43 fold enrichment (6-mer frequency, TF over GST control)"
same,binding signal,ETV7,"1.43 fold enrichment (6-mer frequency, TF over GST control)"
same,binding signal,ELF5,"1.61 fold enrichment (6-mer frequency, TF over GST control)"
same,binding signal,ETV3,"1.43 fold enrichment (6-mer frequency, TF over GST control)"
same,binding signal,ETV6,"1.55 fold enrichment (6-mer frequency, TF over GST control)"

# Source: paper PMC7862700, “An all-to-all approach to the identification of sequence-specific readers for epigenetic DNA modifications on cytosine”
